Measured values from publication PMC4336329 (PLoS ONE, 2015).
Screen size: about 310,000 compounds; about 14,000 (4.5%) showed an effect of 50% or more. The effect is printed as a negative number. This is one part of a sample in which strong results are shown more often than they occur.
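Note: peak tail current of the secondary pulse compared with the same well before compound.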

Each compound was assayed against human ether-à-go-go-related gene (hERG) potassium channel (human, UniProt Q12809) (assay: primary screen, population patch clamp on CHO cells stably expressing hERG; higher = less effect of the substance).
human ether-à-go-go-related gene (hERG) potassium channel, sequence (Q12809 whole entry, looked up): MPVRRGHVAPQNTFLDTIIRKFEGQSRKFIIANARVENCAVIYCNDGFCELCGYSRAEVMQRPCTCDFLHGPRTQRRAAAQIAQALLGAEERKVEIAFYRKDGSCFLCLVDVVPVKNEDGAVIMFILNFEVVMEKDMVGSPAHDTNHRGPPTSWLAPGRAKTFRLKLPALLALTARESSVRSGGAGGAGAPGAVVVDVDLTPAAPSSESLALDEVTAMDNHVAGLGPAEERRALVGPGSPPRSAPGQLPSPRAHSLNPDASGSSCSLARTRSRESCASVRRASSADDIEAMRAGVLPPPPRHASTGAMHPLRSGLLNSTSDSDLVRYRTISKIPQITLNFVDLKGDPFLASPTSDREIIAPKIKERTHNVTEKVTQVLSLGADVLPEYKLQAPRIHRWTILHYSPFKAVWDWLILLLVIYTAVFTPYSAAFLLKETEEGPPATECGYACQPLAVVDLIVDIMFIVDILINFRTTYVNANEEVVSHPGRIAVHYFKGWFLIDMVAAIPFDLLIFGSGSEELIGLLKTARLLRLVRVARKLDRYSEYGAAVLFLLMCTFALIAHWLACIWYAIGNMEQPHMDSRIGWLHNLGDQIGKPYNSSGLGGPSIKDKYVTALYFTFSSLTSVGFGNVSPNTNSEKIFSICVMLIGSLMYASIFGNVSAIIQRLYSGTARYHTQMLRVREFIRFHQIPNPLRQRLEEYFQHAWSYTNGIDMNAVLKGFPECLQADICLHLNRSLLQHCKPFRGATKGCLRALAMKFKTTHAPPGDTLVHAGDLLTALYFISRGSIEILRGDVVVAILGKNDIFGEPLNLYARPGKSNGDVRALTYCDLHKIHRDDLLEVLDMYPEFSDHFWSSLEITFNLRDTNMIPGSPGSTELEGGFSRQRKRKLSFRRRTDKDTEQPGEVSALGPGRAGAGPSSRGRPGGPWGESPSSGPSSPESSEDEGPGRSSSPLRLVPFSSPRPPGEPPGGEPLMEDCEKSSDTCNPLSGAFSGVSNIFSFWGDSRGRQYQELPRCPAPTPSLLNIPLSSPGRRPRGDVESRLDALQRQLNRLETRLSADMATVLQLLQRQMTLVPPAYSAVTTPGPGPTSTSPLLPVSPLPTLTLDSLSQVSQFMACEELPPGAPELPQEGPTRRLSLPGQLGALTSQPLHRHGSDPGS
In the case of `O=C1NC(=O)C(CCc2ccncc2)(Cc2cccc(Cl)c2Cl)C(=O)N1c1ccc(Br)cc1` (centres unmarked), the “hERG current change (%, negative = inhibition) at 10uM” value is reported as -11%.
For `CN1CCN(c2ccc([N+](=O)[O-])cc2NC(=O)c2cccs2)CC1`, the “hERG current change (%, negative = inhibition) at 10uM” value was -55.2%.
In the case of `C=CCNC(=O)c1ccccc1NC(=O)C1COc2ccccc2O1` (centres unmarked), the “hERG current change (%, negative = inhibition) at 10uM” value is reported as 4.92%.
For `Cc1nnc(NC(=O)CN2CCN(Cc3ccc(F)cc3Cl)CC2)s1`, the “hERG current change (%, negative = inhibition) at 10uM” value was 8.45%.
With `CCC(C)(C)C1CCC(NC(=O)N2CCN(c3ccccc3O)CC2)CC1` (centres unmarked) the “hERG current change (%, negative = inhibition) at 10uM” value was -6.84%.
For `CC[n+]1c(/C=C/N(C)c2ccccc2)n(-c2ccccc2)c2ccc(-c3nc4ccccc4s3)cc21.[I-]`, the “hERG current change (%, negative = inhibition) at 10uM” value was -81.1%.
`O=C(NN1CCOCC1)c1cc(-c2ccccc2)nc2ccccc12` was tested, and the “hERG current change (%, negative = inhibition) at 10uM” value was -8.03%.
With `Cc1cc(C)cc(-n2ccnc2SCC(=O)Nc2ccc3c(c2)OCCO3)c1` the “hERG current change (%, negative = inhibition) at 10uM” value was -14.2%.
With `CCOc1cccc(CN2CCC(n3nccc3NC(=O)c3ccc4c(c3)OCO4)CC2)c1` the “hERG current change (%, negative = inhibition) at 10uM” value was -43.2%.
`COc1ccccc1-c1nnc(C2CCN(S(=O)(=O)c3ccc([N+](=O)[O-])cc3)CC2)o1` was tested, and the “hERG current change (%, negative = inhibition) at 10uM” value was -74.6%.
For `Cc1ccc(C)c(CN2C(=O)CSc3ccc(C(=O)N4CCCC4)cc32)c1`, the “hERG current change (%, negative = inhibition) at 10uM” value was -17%.
For `CCN1CCN(c2oc(-c3ccc(OC)cc3)nc2C#N)CC1`, the “hERG current change (%, negative = inhibition) at 10uM” value was -45.6%.
In the case of `Cc1ccc(C2=NN(CC(=O)NCCN(C)C)C(=O)CC2)cc1`, the “hERG current change (%, negative = inhibition) at 10uM” value is reported as -44.9%.
In the case of `Cc1nc2ccccc2c(=O)n1NC(=O)c1cncc(Br)c1`, the “hERG current change (%, negative = inhibition) at 10uM” value is reported as 14.9%.
For `COc1ccc(NC(=O)C(=O)NNC(=O)COc2ccc(Cl)cc2)c(OC)c1`, the “hERG current change (%, negative = inhibition) at 10uM” value was 10.5%.
`O=C(N/N=C/c1ccco1)c1ccc(NC(=O)C2CC2)cc1` was tested, and the “hERG current change (%, negative = inhibition) at 10uM” value was 18.2%.
For `CC(=O)Nc1ccc(C=C(C(C)=O)C(C)=O)cc1`, the “hERG current change (%, negative = inhibition) at 10uM” value was 2.2%.
In the case of `CCCC(c1nnnn1C1CCCCC1)N1CCN(C2CCCC2)CC1.Cl` (centres unmarked), the “hERG current change (%, negative = inhibition) at 10uM” value is reported as -46.4%.
In the case of `C/C(CC(=O)N1CCCC1)=N\NC(=O)c1cc2ccccc2cc1O`, the “hERG current change (%, negative = inhibition) at 10uM” value is reported as 4.98%.
With `Cc1ccccc1NC(=O)c1cccnc1` the “hERG current change (%, negative = inhibition) at 10uM” value was -7.59%.
In the case of `O=C(Nc1ccccc1N1CCCC1)c1ccc([N+](=O)[O-])cc1Cl`, the “hERG current change (%, negative = inhibition) at 10uM” value is reported as -21.5%.
With `COc1ccc(/C=N/NC(=O)CCCC(=O)NC2CCCCC2)cc1` the “hERG current change (%, negative = inhibition) at 10uM” value was 5.06%.
For `CCOC(=O)C(C)On1c(-c2ccc(Cl)cc2)nc2ccc([N+](=O)[O-])cc21` (centres unmarked), the “hERG current change (%, negative = inhibition) at 10uM” value was -20.4%.
`COC(=O)CCC(=O)N(C)CC1CCCN(CCc2cccc(C(F)(F)F)c2)C1` (centres unmarked) was tested, and the “hERG current change (%, negative = inhibition) at 10uM” value was -61.9%.
`CCOC(=O)c1ccc(Cl)c(S(=O)(=O)N2CCCC2)c1` was tested, and the “hERG current change (%, negative = inhibition) at 10uM” value was 23.8%.
`C=CCc1ccc(OCCCN2CCCC(C)C2)c(OC)c1.O=C(O)C(=O)O` (centres unmarked) was tested, and the “hERG current change (%, negative = inhibition) at 10uM” value was -65.8%.
With `Nc1cc(-c2cccc(Br)c2)nn1Cc1ccccc1` the “hERG current change (%, negative = inhibition) at 10uM” value was -17.2%.
For `COc1ccc(-c2cn(CCC(=O)O)c(-c3ccc(Cl)nc3)n2)cc1`, the “hERG current change (%, negative = inhibition) at 10uM” value was 9.6%.
In the case of `Cc1c(Cl)c([N+](=O)[O-])nn1CC(=O)N1CCCC1`, the “hERG current change (%, negative = inhibition) at 10uM” value is reported as -4.86%.
In the case of `O=C1CSC(c2ccccc2)N1CC(O)c1ccc([N+](=O)[O-])cc1` (centres unmarked), the “hERG current change (%, negative = inhibition) at 10uM” value is reported as -12.1%.
For `COc1cccc(CNC(=O)COC(=O)c2cc(Br)c(Br)s2)c1`, the “hERG current change (%, negative = inhibition) at 10uM” value was 14.8%.
With `COc1ccc(-c2nnn(CC(=O)N(C3CCCCC3)C(C)C(=O)NC3CCCC3)n2)cc1OC` (centres unmarked) the “hERG current change (%, negative = inhibition) at 10uM” value was -22.1%.
In the case of `Cc1ccc(N2CCN(C(=O)C3CCCN(c4ncnc5c4nc4n5CCCCC4)C3)CC2)c(C)c1` (centres unmarked), the “hERG current change (%, negative = inhibition) at 10uM” value is reported as -7.35%.
For `O=C(O)c1ccc(N2C(=O)c3cccc(Oc4ccc(Cl)cc4)c3C2=O)cc1`, the “hERG current change (%, negative = inhibition) at 10uM” value was -80.7%.
In the case of `CC(NC(=O)c1ccc2c(c1)OCO2)C(c1cccs1)N1CCN(c2ccccc2)CC1` (centres unmarked), the “hERG current change (%, negative = inhibition) at 10uM” value is reported as 3.68%.
`Cc1ccc(CN2C(=O)/C(=C\c3ccc(C(=O)NCc4cccnc4)cc3)Oc3ccccc32)cc1` was tested, and the “hERG current change (%, negative = inhibition) at 10uM” value was 12.9%.
`Cc1cc(NC(=O)CSc2nc3ccccc3c(=O)n2CCCC(=O)NCc2ccccc2)n[nH]1` was tested, and the “hERG current change (%, negative = inhibition) at 10uM” value was -8.72%.
In the case of `COc1ccc(CC(=O)OCC(=O)Nc2ccc(OC(F)F)cc2)cc1OC`, the “hERG current change (%, negative = inhibition) at 10uM” value is reported as -19.7%.
In the case of `CCOC(=O)C1=C(COC(=O)CCOc2cc(C)ccc2C)NC(=O)NC1C` (centres unmarked), the “hERG current change (%, negative = inhibition) at 10uM” value is reported as -26.5%.
`CN(C(=O)c1ccc(NC(=O)Cc2ccc(NC(=O)C3CCCN(C(=O)C4CC4)C3)cc2)cc1)C1CC1` (centres unmarked) was tested, and the “hERG current change (%, negative = inhibition) at 10uM” value was -4.41%.
`CCn1nc(C)c(CNC(=O)CCc2nnc(Cc3c[nH]c4ccccc34)o2)c1C` was tested, and the “hERG current change (%, negative = inhibition) at 10uM” value was 42%.
`COCCn1c(Cc2ccccc2)nnc1SCc1ccc([N+](=O)[O-])cc1` was tested, and the “hERG current change (%, negative = inhibition) at 10uM” value was -55%.
In the case of `CCOC(=O)c1ccc(CSC(=N)N)o1`, the “hERG current change (%, negative = inhibition) at 10uM” value is reported as 17.2%.
In the case of `CCCc1cc(=O)oc2cc(C)cc(OCc3nn[nH]n3)c12`, the “hERG current change (%, negative = inhibition) at 10uM” value is reported as 13%.
